Hit rate of the full screen: of about 370,000 compounds, about 3,700 (1%) were called active. The sample holds actives, similar compounds and a random draw of the others, so the mix is not that of the screen. A number with no mark means an inactive call.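 Rule for the calls: active = activation above the mean over all tested compounds plus 3 SD (cut at about 0.9% in these data); inactive = the rest.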

For the assay, the system named is Nuclear hormone receptor DAF-12 (Strongyloides stercoralis). Nature of the assay: S. stercoralis DAF-12 nuclear receptor activators, primary screen, cell-based, luminescence, HEK293, GRIP1 co-expression, lit1-tk-luc (AID 652126).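 Note: 0% = DMSO-only wells and 100% = 3 µM delta7-dafachronic acid wells.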 The note with it: HEK293 ssDAF-12/GRIP1 lit1-tk-luc reporter, at 6.8 µM, active compounds read high, % of 3 µM dafachronic acid response.
For `CCN(CC)C(=O)CC[C@@H]1CC[C@]2(CCCN(S(=O)(=O)C3CCCCC3)C2)O1`, the activation is -1.11%.
For the compound `O=C(Nc1cccc(Cl)c1)OC1CC2CC1[C@H]1CCCCN1[C@H]2Cc1ccccc1` (some centres not stated), the activation is -1.06%.
`Fc1ccc(-c2nnc(CSc3nnc(-c4ccc5c(c4)OCO5)o3)o2)cc1`: the activation is -1.18%.
The figure for `Cc1ccnc(Nc2nc3ccccc3s2)n1` is 1.25% (active); for `COc1ccc(-c2cc(-c3nnc(SCc4ccc([N+](=O)[O-])cc4)n3N)[nH]n2)cc1` it is -0.73%.
For `CC(c1ccc(N)cc1)c1cn(C)c2ccccc12` (configuration not stated), the activation was -1.36%.
The same measure for `O=C(Nc1nc2ccc(Cl)cc2s1)c1cc(-c2ccc(Cl)cc2)nc2ccccc12`: 0.48%; for `Clc1ccc(Nc2ccc3ccccc3n2)cc1`: 2.58% (active); for `CCC1C(=O)c2ccccc2N(C)C1=O` (configuration not stated): -0.91%.
The figure for `Cn1c(SCC(=O)c2cccs2)nnc1-c1ccco1` is -0.1%.
For the compound `Cc1cc(C(F)(F)F)c(C#N)c(SCC(=O)NC2CC2)n1`, the activation is -1.36%.
The figure for `COc1ccc(CC(=O)NCc2nnc(SCC(=O)Nc3ncc(C)s3)n2C)cc1` is -1.52%; for `CSc1nc(C)nc(C2CC2)c1C#N` it is -1.49%.
The figure for `COc1cc(NC(=O)C2CCCN(S(=O)(=O)c3ccc(C(C)(C)C)cc3)C2)cc(OC)c1` (configuration not stated) is -0.79%.
The figure for `CCOC(=O)C(=O)N(Cc1ccccc1)c1ccccc1C(=O)Nc1cc(OC)ccc1OC` is -1.83%.
Consider `O=C(NC(=S)Nc1cccc2c(O)cccc12)c1cccc(Br)c1`, for which the activation was -1.15%.
The figure for `COc1ccc(Nc2ccc3ccccc3c2)cc1` is 2.46% (active); for `CSc1nc2nc3c(c(=O)n2[nH]1)CCC3` it is -1.17%; for `COc1ccccc1CNC(=O)C1CCN(c2nc3ccccc3o2)CC1` it is -1.15%.
The figure for `COc1cccc(N(C)C(=O)[C@@H](C)[C@@H](O)c2ccc3ccccc3c2)c1` is -1.07%; for `O=C(CN1CCSCC1)N/N=C/c1ccc(Cl)cc1` it is 1.53% (active); for `COc1ccc(Cc2nc3ccc(C(=O)NCC4CCOCC4)cc3o2)cc1OC` it is -0.41%.
The figure for `CCOC(=O)C1(Cc2ccccc2)CCN(Cc2cn(C(C)=O)c3ccccc23)CC1` is 0.62%; for `Cc1nn(-c2ccc([N+](=O)[O-])cc2)c(N)c1-c1ccccc1` it is 0.95% (active); for `O=S1(=O)c2c(cccc2N2CCSCC2)Oc2ccccc2CN1Cc1cn(Cc2ccc(F)cc2)nn1` it is -1.43%.
In the case of `COc1cccc(C(=O)OCc2cc(=O)oc3c(C)c(C)ccc23)c1OC`, the activation is 1.06% (active).
The same measure for `COc1ccc(Br)cc1CN1CCN(C(=O)c2cccc(OC)c2OC)CC1`: -0.37%; for `COc1ccc(-n2c(COc3ccc(C)cc3)nnc2SCC(=O)Nc2ccc(Oc3ccccc3)cc2)cc1`: -1.71%; for `Brc1ccc(-c2noc(-c3ccccc3)n2)o1`: 1.12% (active).
The figure for `Nc1nc(Nc2ccccc2F)nc(NC2CCCCC2)c1[N+](=O)[O-]` is -0.48%; for `CC(C)(C)NC(=O)C(c1cccnc1)N(C(=O)c1cnco1)c1ccc(C(C)(C)C)cc1` (configuration not stated) it is -2.05%; for `CCOC(=O)CSc1ncc(-c2cccc(Cl)c2)cn1` it is -1.41%.
Take `Cc1ccc2nc(SCc3nnc(-c4ccccc4[N+](=O)[O-])o3)c(C#N)cc2c1`: the activation is -1.27%.
The figure for `Cc1ccc(Cn2cc(COC(=O)N(C)Cc3ccccc3)nn2)cc1` is -0.46%.
The figure for `CC(C)NC(=O)CSc1nnc(COc2ccccc2Cl)o1` is 1.16% (active); for `CC[C@@H](CCC(=O)N(c1ccccc1)c1ccccc1)C1CC1` it is -1.64%; for `COc1ccc(-n2c(SCC(=O)OC(C)C)nnc2-c2ccccn2)cc1` it is -1.58%.
`Cc1cc(C)nc(Nc2n[nH]c(-c3ccccc3N)n2)n1`: the activation was 1.05% (active).
The figure for `C=C1C(C(C)C)N(C)C2=NC(c3ccccc3)CC(=O)N12` (configuration not stated) is -1.49%.
The figure for `O=C(Nc1cccc(Cl)c1)c1cncn1-c1ccc(F)cc1` is -1.04%; for `Cc1ccnc(-n2sc3ccccc3c2=O)n1` it is 0.16%.
The same measure for `O=S(=O)(c1ccccc1)N1CCC(c2nc3ccccc3o2)CC1`: -1.57%; for `O=C(O)c1ccc([N+](=O)[O-])cc1Sc1ccsc1`: -1.44%; for `COc1ccc(CNC(=O)COc2ccccc2C(=O)c2cnn(-c3ccccc3)c2)cc1OC`: -0.31%.
On to `Cc1cccc(NC(=O)C[C@H]2CC[C@H]3[C@@H](COc4ccc(NC(=O)Nc5ccccc5)cc4C(=O)N3C)O2)c1`, for which the activation was -1.84%.
The figure for `Cc1ccc(-c2nnc(SCC(=O)Nc3ccc(Oc4ccccc4)cc3)n2Cc2ccco2)cc1` is -1.75%; for `C=CCN1C(C(=O)OC)CN(Cc2cn(Cc3ccccc3)nn2)CCS1(=O)=O` (configuration not stated) it is -1.67%; for `COc1ccccc1C(=O)COC(=O)CSCC(=O)Nc1cc(C)on1` it is 1.36% (active).
Take `Cc1nc2ccc(C(=O)N3CCSCC3)cc2s1`: the activation is -1.17%.
As to `Cc1ccc(C)c(NC(=O)CCS(=O)(=O)c2ccccc2)c1`, the activation was -0.72%.
For `Cc1ccc(-n2c(SCC(=O)Nc3cccc4ccccc34)nnc2-c2ccco2)cc1`, the activation was -0.86%.
The figure for `CNc1ccc([N+](=O)[O-])cc1C(=O)O` is -1.81%.
Turning to `C#CCCN([C@H](C(=O)OC)C(C)C)S(=O)(=O)c1ccc(F)cc1Br`, the activation was -1.1%.
Take `O=C(CN1C(=O)C2C3C=CC(C3)C2C1=O)Nc1nc(-c2ccccn2)cs1` (configuration not stated): the activation is 0.32%.
The figure for `Cc1cccc(-n2nc3c(c2NC(=O)c2cc4ccccc4o2)CS(=O)(=O)C3)c1` is -0.31%; for `CCC(NC(=O)c1cc(COc2ccc(F)c(F)c2)on1)c1ccncc1` (configuration not stated) it is -0.62%; for `CN(C)c1cc(N)c2ccccc2n1` (tested in a mixture with another compound) it is -0.25%.
